In PubChem BioAssay (Tox21):
Unmarked numbers belong to inactive results. Inconclusive results are not listed. Where a call stands in place of a potency, no number is given. Activity calls are given as the source filed them. Unless noted, calls follow the shape of the dose curve; as a rule, active = well fitted curve in the direction sought with a large enough effect in the repeat runs; inconclusive = weak or mixed curves; inactive = no such curve, though single readings can be large; an effect the other way counts as inactive or inconclusive.

Tests used:
[1] = qHTS assay to identify small molecule antagonists of the estrogen receptor beta (ER-beta) signaling pathway - cell viability counter screen (AID 1259382);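 also: HEK293T cells carrying ER-beta-UAS-bla reporter stimulated with estradiol; series mostly up to about 92 µM; nearly all actives have a fitted effect of over 55% in size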
Method in brief: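 Cells: ER-beta-UAS-bla HEK293T, 2,000/well, 2% CS-FBS, 6 hr settle. Cpd + E2 (1nM final), 16 hr, 37C/5% CO2. Bla FRET substrate 2 hr RT, then CellTiter-Glo 30 min RT, luminescence.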

[2] = molecular target: Estrogen receptor (Homo sapiens) (UniProt P03372); assay: qHTS assay to identify small molecule agonists of the estrogen receptor alpha (ER-alpha) signaling pathway in the presence of an antagonist (AID 1259383; calls by dose curve; also: top concentration of the series differs between compounds; nearly all actives have a fitted effect of over 15% in size)
Sequence of Estrogen receptor (Homo sapiens) (P03372 whole entry, looked up): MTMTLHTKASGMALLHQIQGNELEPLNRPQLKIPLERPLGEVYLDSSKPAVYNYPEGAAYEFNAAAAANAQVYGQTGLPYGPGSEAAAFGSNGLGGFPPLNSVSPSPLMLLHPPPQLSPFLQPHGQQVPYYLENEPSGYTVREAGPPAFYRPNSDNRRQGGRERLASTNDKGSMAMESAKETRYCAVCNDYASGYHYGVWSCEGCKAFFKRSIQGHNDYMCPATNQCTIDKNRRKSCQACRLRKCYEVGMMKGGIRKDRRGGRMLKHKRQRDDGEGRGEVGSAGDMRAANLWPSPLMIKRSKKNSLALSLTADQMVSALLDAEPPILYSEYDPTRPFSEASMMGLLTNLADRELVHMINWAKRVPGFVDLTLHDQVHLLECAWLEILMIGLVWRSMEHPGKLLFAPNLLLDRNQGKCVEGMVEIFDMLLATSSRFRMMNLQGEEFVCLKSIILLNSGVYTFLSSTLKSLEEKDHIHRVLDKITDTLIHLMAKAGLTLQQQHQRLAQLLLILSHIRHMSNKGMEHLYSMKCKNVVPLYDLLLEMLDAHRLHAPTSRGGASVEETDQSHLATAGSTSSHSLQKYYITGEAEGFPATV
Method in brief: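 VM7Luc4E2, endog. ER-alpha + 4×ERE-luc; charcoal-stripped FBS, phenol red-free, 5 d; 24hr plating; +10.0nM ICI-182,780 (final); cpds 15 conc, 22hr, 37C/5% CO2; ONE-Glo luminescence.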

[3] = qHTS assay to identify small molecule agonists or antagonists of the thyroid stimulating hormone receptor (TSHR) signaling pathway - wild type cell line counter screen (AID 1259384; calls by dose curve)
Method in brief: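 Counter screen in untransfected Hek293: compounds (15-point titration, triplicate) plus phosphodiesterase inhibitor Ro20-1724 added after 18 h plating; 30 min RT. Intracellular cAMP via competitive d2/cryptate immunoassay, 1 h incubation.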

[4] = molecular target: Thyrotropin receptor (Homo sapiens) (UniProt P16473); assay: qHTS assay to identify small molecule antagonists of the thyroid stimulating hormone receptor (TSHR) signaling pathway (AID 1259385; calls by dose curve; also: nearly all actives have a fitted effect of over 20% in size)
Sequence of Thyrotropin receptor (Homo sapiens) (P16473 whole entry, looked up): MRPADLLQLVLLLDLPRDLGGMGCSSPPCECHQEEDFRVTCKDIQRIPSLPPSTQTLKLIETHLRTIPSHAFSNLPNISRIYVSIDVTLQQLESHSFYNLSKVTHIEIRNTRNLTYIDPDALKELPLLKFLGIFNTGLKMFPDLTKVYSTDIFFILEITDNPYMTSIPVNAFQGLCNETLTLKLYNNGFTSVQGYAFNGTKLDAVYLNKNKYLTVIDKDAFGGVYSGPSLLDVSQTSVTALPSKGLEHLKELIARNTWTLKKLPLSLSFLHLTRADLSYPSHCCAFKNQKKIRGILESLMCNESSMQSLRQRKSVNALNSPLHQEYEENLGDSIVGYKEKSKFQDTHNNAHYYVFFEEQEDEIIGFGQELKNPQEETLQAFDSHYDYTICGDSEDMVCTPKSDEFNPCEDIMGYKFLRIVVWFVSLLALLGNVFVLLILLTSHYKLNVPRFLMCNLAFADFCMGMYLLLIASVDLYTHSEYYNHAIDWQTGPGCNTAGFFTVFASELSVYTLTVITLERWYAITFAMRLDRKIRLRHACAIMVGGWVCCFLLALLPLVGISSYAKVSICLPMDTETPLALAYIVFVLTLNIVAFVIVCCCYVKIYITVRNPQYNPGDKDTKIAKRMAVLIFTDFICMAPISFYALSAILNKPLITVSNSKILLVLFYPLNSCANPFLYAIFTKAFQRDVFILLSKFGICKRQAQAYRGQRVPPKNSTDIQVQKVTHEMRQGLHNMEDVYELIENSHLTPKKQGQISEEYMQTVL
Method in brief: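 Antagonist mode: compound-treated TSHR-expressing HEK293 cells were stimulated with 1.5 ng/mL TSH (final) in presence of Ro20-1724 for 30 min at RT. HTRF cAMP detection after 1 h; each compound tested at 15 concentrations, triplicate.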

[5] = qHTS assay to identify small molecule agonists of the estrogen receptor alpha (ER-alpha) signaling pathway in the presence of an antagonist - cell viability counter screen (AID 1259386);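 also: series mostly up to about 92 µM; cells exposed to compounds for 22 h at 37 °C before the viability read; nearly all actives have a fitted effect of over 30% in size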
Method in brief: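 VM7Luc4E2, stripped-serum pre-culture 5 d; 24hr plating; +ICI-182,780 10.0nM final; cpds 15 conc, 22hr, 37C/5% CO2; CellTiter-Fluor added at 21hr, fluorescence 1hr later.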

[6] = molecular target: Progesterone receptor (Homo sapiens) (UniProt P06401); assay: qHTS assay to identify small molecule agonists of the progesterone receptor (PR) signaling pathway (AID 1346784; calls by dose curve; also: nearly all actives have a fitted effect of over 30% in size)
Sequence of Progesterone receptor (Homo sapiens) (P06401 whole entry, looked up): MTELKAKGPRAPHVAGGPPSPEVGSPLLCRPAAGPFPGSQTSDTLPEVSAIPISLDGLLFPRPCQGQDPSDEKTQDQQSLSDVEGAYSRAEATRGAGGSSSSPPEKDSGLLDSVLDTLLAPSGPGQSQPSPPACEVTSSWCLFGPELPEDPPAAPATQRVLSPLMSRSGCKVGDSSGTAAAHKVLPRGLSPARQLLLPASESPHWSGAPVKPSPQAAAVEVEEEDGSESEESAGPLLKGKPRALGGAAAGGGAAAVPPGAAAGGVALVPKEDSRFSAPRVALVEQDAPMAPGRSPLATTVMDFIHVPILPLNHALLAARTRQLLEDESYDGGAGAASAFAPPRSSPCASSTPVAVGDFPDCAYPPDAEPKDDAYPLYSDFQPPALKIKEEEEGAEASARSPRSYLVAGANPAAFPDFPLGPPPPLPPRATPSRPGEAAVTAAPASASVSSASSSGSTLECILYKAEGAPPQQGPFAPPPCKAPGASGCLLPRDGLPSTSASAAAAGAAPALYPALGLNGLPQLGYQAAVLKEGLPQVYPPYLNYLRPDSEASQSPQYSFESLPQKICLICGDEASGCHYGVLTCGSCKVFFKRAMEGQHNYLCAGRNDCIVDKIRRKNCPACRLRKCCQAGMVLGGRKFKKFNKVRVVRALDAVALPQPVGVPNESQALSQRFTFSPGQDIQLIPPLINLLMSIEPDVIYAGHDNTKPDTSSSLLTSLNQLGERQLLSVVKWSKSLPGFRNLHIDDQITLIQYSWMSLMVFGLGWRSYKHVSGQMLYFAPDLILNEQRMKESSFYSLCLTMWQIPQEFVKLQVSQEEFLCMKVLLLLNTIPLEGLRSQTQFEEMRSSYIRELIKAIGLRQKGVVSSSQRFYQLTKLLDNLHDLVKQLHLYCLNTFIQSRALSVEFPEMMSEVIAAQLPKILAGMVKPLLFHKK
Method in brief: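 Seed PR-UAS-bla HEK 293T cells (2% charcoal-stripped FBS), incubate 6 hr at 37C; add compounds in DMSO, 16 hr at 37C; add LiveBLAzer B/G substrate, 2 hr RT; read fluorescence intensity.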

[7] = molecular target: Progesterone receptor (Homo sapiens) (UniProt P06401); assay: qHTS assay to identify small molecule antagonists of the progesterone receptor (PR) signaling pathway (AID 1346795; active = well fitted inhibition curve with a large enough effect in the signal ratio in the repeat runs, not every such curve was filed as active; the % refers to the signal ratio)
Method in brief: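 Screening used a GripTite HEK293T line with PR-responsive UAS-beta-lactamase. Cells were challenged with compound in the presence of 1 nM R5020 final for 16 hr at 37C; B/G FRET substrate, 2 hr room temperature, fluorescence.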

[8] = qHTS assay to identify small molecule antagonists of the progesterone receptor (PR) signaling pathway - cell viability counter screen (AID 1346798); also: series mostly up to about 92 µM; nearly all actives have a fitted effect of over 50% in size
Method in brief: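 Measures cytotoxicity in parallel with the PR antagonist reporter read: HEK293T PR-UAS-bla cells get compound and R5020 for 16 hr, and remaining viable cells are quantified by CellTiter-Glo luminescence.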

[9] = qHTS assay to identify small molecule agonists of the progesterone receptor (PR) signaling pathway - cell viability counter screen (AID 1346799; calls by dose curve; also: nearly all actives have a fitted effect of over 45% in size)
Method in brief: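 Using the same plates as the PR reporter screen, HEK293T PR-UAS-bla cells received compounds for 16 hr at 37C and were then lysed with CellTiter-Glo; luminescence was read 30 min later at room temperature.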

[10] = qHTS assay to identify small molecule antagonists of the TGF-beta/Smad signaling pathway - cell viability counter screen (AID 1346824); also: nearly all actives have a fitted effect of over 50% in size
Method in brief: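 Cytotoxicity counter-screen run in the same wells as the beta-lactamase Smad reporter read: CellTiter-Glo luminescence after 30 min at room temperature. HEK 293T SBE-bla cells had 5 hr compound exposure at 37 C with TGF-beta1 (0.25 ng/mL stock).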

[11] = qHTS assay to identify small molecule agonists of the TGF-beta/Smad signaling pathway - cell viability counter screen (AID 1346829); also: top concentration of the series differs between compounds; nearly all actives have a fitted effect of over 45% in size
Method in brief: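 HEK 293T SBE-bla line, 5 hr compound exposure at 37 C, multiplexed CellTiter-Glo viability read by luminescence.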

[12] = qHTS assay to identify small molecule agonists of the TGF-beta/Smad signaling pathway (AID 1346859; active = well fitted activation curve with a large enough effect in the signal ratio in the repeat runs, not every such curve was filed as active; the % refers to the signal ratio; also: series mostly up to about 77 µM)
Method in brief: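 Beta-lactamase reporter activity downstream of Smad binding elements was measured in stably transfected HEK 293T cells; compounds were incubated for 5 hr, substrate for 2 hr at room temperature.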

[13] = molecular target: Thyrotropin-releasing hormone receptor (Homo sapiens) (UniProt P34981); assay: qHTS assay to identify small molecule antagonists of the thyrotropin-releasing hormone receptor (TRHR) signaling pathway (AID 1346877; active = well fitted inhibition curve with a large enough effect in the repeat runs, not every such curve was filed as active; also: series mostly up to about 51 µM)
Sequence of Thyrotropin-releasing hormone receptor (Homo sapiens) (P34981 whole entry, looked up): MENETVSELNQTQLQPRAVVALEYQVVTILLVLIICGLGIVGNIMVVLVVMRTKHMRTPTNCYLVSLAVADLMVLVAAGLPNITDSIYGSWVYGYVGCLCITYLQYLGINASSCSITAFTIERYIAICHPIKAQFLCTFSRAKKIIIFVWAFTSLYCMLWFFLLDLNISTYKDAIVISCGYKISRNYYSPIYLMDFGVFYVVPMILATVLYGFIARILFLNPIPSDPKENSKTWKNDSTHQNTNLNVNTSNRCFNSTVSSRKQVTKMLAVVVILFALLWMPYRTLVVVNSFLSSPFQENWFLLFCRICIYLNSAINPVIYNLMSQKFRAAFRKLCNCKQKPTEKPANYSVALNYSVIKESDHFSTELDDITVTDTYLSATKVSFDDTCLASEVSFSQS
Method in brief: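 Intracellular calcium fluorescence, read kinetically every second over 3 min, reports TRH-evoked signalling in HEK293 cells carrying TRHR. Test compounds were added 5 min ahead of a 1 nM TRH challenge.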

[14] = molecular target: Thyrotropin-releasing hormone receptor (Homo sapiens) (UniProt P34981); assay: qHTS assay to identify small molecule agonists of the thyrotropin-releasing hormone receptor (TRHR) signaling pathway (AID 1346891; calls by dose curve;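 also: HEK293 cells expressing TRHR with calcium dye readout; series mostly up to about 58 µM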)
Method in brief: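 Overnight-plated (18 h, 37 °C, 5% CO2) TRHR-Hek293 cells; 2 h calcium dye at 37 °C; compound in DMSO; 3-min kinetic fluorescence read.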

[15] = Human pregnane X receptor (PXR) small molecule agonists, qHTS cell viability counter screen (AID 1346977); also: nearly all actives have a fitted effect of over 50% in size
Method in brief: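 After a 5hr pre-incubation, PXR-Luc HepG2 cells received compounds plus positive control in DMSO and were kept 24hr at 37C. Cell viability was quantified by fluorescence from CellTiter-Fluor added for the final hour.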

[16] = Caspase-3/7 induction in HepG2 cells by small molecules, qHTS assay (AID 1346978); also: nearly all actives have a fitted effect of over 15% in size
Method in brief: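 Caspase-3/7 induction was measured by Caspase-Glo 3/7 luminescence (30 min, room temperature) after a 17 hr compound exposure of wild-type HepG2 cells seeded at 2,000 per well and pre-incubated 5 hr.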

[17] = Caspase-3/7 induction in CHO-K1 cells by small molecules, qHTS assay (AID 1346980); also: nearly all actives have a fitted effect of over 15% in size
Method in brief: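 Luminescent Caspase-Glo 3/7 read (30min, room temperature) quantified apoptosis induction. Cells were wild-type CHO-K1, treated with compound for 17hr at 37 C and 5% CO2.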

[18] = Caspase-3/7 induction in HepG2 cells by small molecules, qHTS cell viability counter screen (AID 1346981); also: series mostly up to about 92 µM; nearly all actives have a fitted effect of over 30% in size
Method in brief: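 HepG2, WT, 2,000 cells/well; 5 hr pre-incubation 37 C/5% CO2; compound pin-transferred from DMSO; 16 hr exposure; CellTiter-Fluor, 1 hr; fluorescence read.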

[19] = molecular target: Nuclear receptor subfamily 1 group I member 2 (Homo sapiens) (UniProt O75469); assay: Human pregnane X receptor (PXR) small molecule agonists, qHTS assay (AID 1346982); also: nearly all actives have a fitted effect of over 35% in size; also: potency is read from the fitted curve at half-maximal effect
Sequence of Nuclear receptor subfamily 1 group I member 2 (Homo sapiens) (O75469 whole entry, looked up): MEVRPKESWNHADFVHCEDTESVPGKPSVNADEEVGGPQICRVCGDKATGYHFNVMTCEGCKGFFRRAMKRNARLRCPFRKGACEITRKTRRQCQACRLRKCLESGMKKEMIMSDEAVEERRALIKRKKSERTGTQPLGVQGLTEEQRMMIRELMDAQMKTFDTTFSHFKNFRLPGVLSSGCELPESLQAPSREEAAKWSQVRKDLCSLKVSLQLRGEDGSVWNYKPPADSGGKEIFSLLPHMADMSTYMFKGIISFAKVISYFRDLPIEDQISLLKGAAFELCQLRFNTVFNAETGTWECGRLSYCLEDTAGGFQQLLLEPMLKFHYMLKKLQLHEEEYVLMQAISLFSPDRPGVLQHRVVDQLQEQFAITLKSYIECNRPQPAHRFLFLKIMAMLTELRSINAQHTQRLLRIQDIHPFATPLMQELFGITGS
Method in brief: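 Luciferase signal from ONE-Glo (30 min, room temperature) measured activation of hPXR-driven CYP3A4 reporter expression in PXR-Luc HepG2 cells treated with compounds for 24 hr at 37 C.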

[20] = Caspase-3/7 induction in CHO-K1 cells by small molecules, qHTS cell viability counter screen (AID 1346979); also: nearly all actives have a fitted effect of over 35% in size
Method in brief: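 Multiplexed with Caspase-Glo 3/7 in CHO-K1 cells, this counter screen added CellTiter-Fluor after 16hr of compound exposure and recorded fluorescence 1hr later.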

SMILES	outcome [1]	Potency [2]	outcome [3]	outcome [4]	outcome [5]	Potency [6]	Potency [7]	outcome [8]	Potency [9]	outcome [10]	outcome [11]	outcome [12]	outcome [13]	Potency [14]	outcome [15]	outcome [16]	outcome [17]	outcome [18]	Potency [19]	Potency [20]
C=CC(C)(CCC=C(C)C)OC(=O)C(C)C (stereo not given)	inactive	inactive	inactive	inactive	inactive	inactive	inactive	inactive	inactive	inactive	inactive	inactive	inactive	inactive	inactive	inactive	inactive	inactive	inactive	
Clc1cc(Cl)c(Cl)c(Cl)c1Cl	inactive	inactive	inactive	inactive	inactive	inactive	inactive	inactive		inactive		inactive	inactive	inactive	inactive	inactive	inactive			inactive
CC(C)(C)C(=O)CC(=O)C(C)(C)C	inactive	inactive	inactive	inactive	inactive	inactive	inactive	inactive	inactive	inactive	inactive	inactive	inactive		inactive	inactive	inactive	inactive	inactive	inactive
C/C=C(\C)C(=O)OC/C=C(\C)CCC=C(C)C	inactive	inactive	inactive	inactive	inactive	inactive	inactive	inactive	inactive	inactive	inactive	inactive			inactive	inactive	inactive	inactive	inactive	inactive
Nc1cc(S(=O)(=O)O)ccc1O	inactive	inactive	inactive	inactive	inactive	inactive	inactive	inactive	inactive	inactive	inactive	inactive	inactive	inactive	inactive	inactive	inactive	inactive	inactive	inactive
Cc1ccc(OC(=O)CC(C)C)cc1	inactive	inactive	inactive	inactive	inactive	inactive	inactive	inactive	inactive	inactive	inactive	inactive	inactive	inactive	inactive	inactive	inactive	inactive		inactive
CC(=O)/C=C/C=C1/C2CCC(C2)C1(C)C (stereo not given)	inactive	inactive	inactive	inactive	inactive	inactive	inactive	inactive		inactive	inactive	inactive	inactive		inactive	inactive	inactive	inactive	3.76 µM (active)	inactive
C=CCn1cc[n+](C)c1	inactive	inactive	inactive	inactive	inactive	inactive	inactive	inactive		inactive		inactive	inactive	inactive	inactive	inactive	inactive	inactive	inactive	inactive
CCCCCCCOC(C)=O	inactive	inactive	inactive	inactive	inactive	inactive	inactive	inactive		inactive		inactive	inactive	inactive	inactive	inactive	inactive	inactive	inactive	inactive
COC(=O)/C=C(\C)CCC=C(C)C	inactive	inactive	inactive	inactive	inactive	inactive	inactive		inactive	inactive	inactive	inactive	inactive	inactive	inactive	inactive	inactive	inactive	61.1 µM (active)	inactive
Cc1ccc(Br)cc1	inactive	inactive	inactive	inactive	inactive	inactive	inactive	inactive	inactive	inactive	inactive	inactive	inactive	inactive	inactive	inactive	inactive	inactive	inactive	
Cc1cc(O)c(Cl)cc1C	inactive	inactive	inactive	inactive	inactive	inactive	inactive	inactive	inactive	inactive	inactive	inactive	inactive		inactive	inactive	inactive	inactive	inactive	inactive
CCOC(=O)CC(C(C)=O)C(C)=O	inactive	inactive	inactive	inactive	inactive	inactive	inactive	inactive	inactive	inactive	inactive	inactive	inactive		inactive	inactive	inactive	inactive	inactive	inactive
C/C=C/C(=O)CCCC	inactive	inactive	inactive	inactive	inactive	inactive	inactive	inactive	inactive	inactive	inactive	inactive	inactive	inactive	inactive	inactive	inactive	inactive	inactive	
